The list is not random: actives were taken first. Their share in the collection is about 7.4%.
Rab9 promoter act – activates the Rab9 promoter | Huh7 Rab9 promoter-luciferase reporter, luminescence, 24 h | Potency, µM (top dose mostly 9.22 µM), for inactives: at the top dose activation, negative = inhibition, usual class: activators | 320,000 tested, 2.8% active; note: % of control where 0% means no effect; nearly all actives have a fitted effect of over 60% in size
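Luciferase signal after 10 min detection reagent at ambient indicates Rab9 promoter upregulation; stably transfected Huh7 cells were treated 24 h with compound in DMSO at 37 °C, 5% CO2.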
KinaseGlo FLuc – counter-screen: inhibitors of Kinase-Glo firefly luciferase; Q27757; Kinase-Glo luciferase, ATP luminescence, 8 min; Potency, µM (highest dose often 38.3 µM), for inactives: at the top dose activity change, negative = inhibition, most hits filed as inhibitors; 200,000 tested, 0.28% active; AID 1379; note: % is set by controls: 0 for no effect and ±100 for the full control effect; nearly all actives have a fitted effect of over 60% in size
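Luminescence was the read-out, taken after 8-minute incubation at ambient temperature. Luciferase turned over luciferin with 10 uM ATP in imidazole pH 7.2 buffer containing KCl, MgCl2, Tween 20 and BSA.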
SMN2 splice up – SMN2 splice variant enhancement; HEK293 SMN2-luciferase splicing reporter, luminescence, 30-36 h; Potency, µM (top dose mostly 46.1 µM), without a hit: at the top dose activity change, positive = activation, most hits filed as activators; 210,000 tested, 2.8% active; note: % of control where 0% means no effect; nearly all actives have a fitted effect of over 55% in size
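HEK293 cells carry an SMN2 […]–luciferase reporter in which exon 7 inclusion puts luciferase in frame. Cells were plated 10-12 h before compound addition, then incubated 30-36 h at 37C. ONE-Glo luminescence was read; sodium butyrate at 4.5 mM final served as control.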
FLuc modulator – firefly luciferase modulation, counter-screen for miR-21 project. P08659. purified FLuc, Km substrates, luminescence inhibition. Potency, µM (highest dose often 57.5 µM), inactives show top-dose activity change, negative = inhibition, most hits filed as inhibitors. 360,000 tested, 6.9% active. AID 588342;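 note: plate controls were vehicle for no effect and reference inhibitor for full effect; nearly all actives have a fitted effect of over 55% in size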
Target sequence (P08659 whole entry, looked up): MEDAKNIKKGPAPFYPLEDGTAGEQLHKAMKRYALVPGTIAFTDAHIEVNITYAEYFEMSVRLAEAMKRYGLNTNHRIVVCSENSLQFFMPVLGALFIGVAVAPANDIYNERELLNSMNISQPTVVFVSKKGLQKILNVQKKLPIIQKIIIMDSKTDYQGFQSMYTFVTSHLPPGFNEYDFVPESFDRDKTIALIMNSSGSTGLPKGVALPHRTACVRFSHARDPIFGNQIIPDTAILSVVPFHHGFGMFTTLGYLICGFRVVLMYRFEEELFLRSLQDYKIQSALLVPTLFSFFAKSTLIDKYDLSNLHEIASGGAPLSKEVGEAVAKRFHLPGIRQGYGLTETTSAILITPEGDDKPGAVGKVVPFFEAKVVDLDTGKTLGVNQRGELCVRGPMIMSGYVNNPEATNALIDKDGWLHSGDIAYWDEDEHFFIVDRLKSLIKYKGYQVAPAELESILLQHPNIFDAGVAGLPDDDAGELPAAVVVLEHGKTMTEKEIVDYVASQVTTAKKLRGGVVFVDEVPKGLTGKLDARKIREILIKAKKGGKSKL
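Purified P. pyralis luciferase, 10 nM final, with Km-level 10 uM D-luciferin and 10 uM ATP in 50 mM Tris acetate pH 7.5, 10 mM Mg acetate, 0.01% Tween-20, 0.05% BSA; 6-point qHTS titration about 60 µM downward; luminescence read.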
ELG1 genotoxic – inducers of genotoxicity in HEK293T ELG1-luciferase cells; Potency, µM (series often up to 46 µM), without a hit: top-dose activity change, positive = activation, actives largely listed as activators; HEK293T ELG1-luciferase reporter, luminescence, 16 h; 330,000 tested, 1.3% active; AID 504466; note: % of control where 0% means no effect; nearly all actives have a fitted effect of over 60% in size
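HEK293T cells expressing luciferase-tagged ELG1 were exposed to compound or DMSO vehicle for 16 hr at 37 °C and 5% CO2. Luciferase activity was then measured with ONE-Glo after 30 min at room temperature.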
NPC1 prom act – activates the NPC1 promoter. 320,000 tested, 2.4% active. Huh7 NPC1 promoter luciferase reporter, 24 h. Potency, µM (series often up to 9.22 µM), inactives show at the top dose activation, actives largely listed as activators; note: % of control where 0% means no effect; nearly all actives have a fitted effect of over 60% in size
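Compounds in DMSO were transferred onto Huh7 NPC1-luciferase reporter cells pre-incubated 2 h; after 24 h at 37 °C, Amplite reagent was dispensed and luminescence recorded 10 min later.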
Starred values were filed as active, the others as inactive; ? = inconclusive; . = no result given; [ ] = dose if it differs, or a comment. Calls come from the whole dose curve; as a rule, active = well fitted curve in the direction sought with a large enough effect; inconclusive = small, poorly fitted or top-dose-only effect, or another doubt; inactive = no such curve, though single readings can be large; an effect the other way counts as inactive or inconclusive. Potency is the fitted concentration of half-maximal effect.

SMILES	Rab9 promoter act	KinaseGlo FLuc	SMN2 splice up	FLuc modulator	ELG1 genotoxic	NPC1 prom act
CCCCC/C=C\C/C=C\C/C=C\C/C=C\CCCCCC(=O)NCCCC(=O)O	.	0%	19%	.	.	.
CC(=O)/C(N=Nc1cc(C)ccc1O)=C(\C)O	5%	-12%	.	3%	2%	22%
O=C(O)c1ccc(/C=N\Nc2ccc(S(=O)(=O)N3CCOCC3)cc2[N+](=O)[O-])cc1	-3%	.	.	-3%	3%	1%
COC(C(=O)Nc1ccc(C(N)=O)cc1)c1ccccc1 (stereo not given)	-8%	0%	16µM*	4%	-2%	1%
Clc1ccc(Sc2cnc3ccccc3n2)cc1	.	-2%	-6%	15µM*	.	.
Fc1cc(F)c2nc(Nc3nc4cc5c(cc4s3)OCO5)sc2c1	?	0%	18µM*	?	?	?
O=C1C(=O)N(CC2CCCO2)C(c2ccccc2[N+](=O)[O-])/C1=C(/O)c1ccccc1 (stereo not given)	-3%	3%	-6%	?	3%	0%
Cc1cc(/C=N/NC(=O)c2nn(C)cc2Cl)c(C)n1-c1cccc(Br)c1	-5%	9%	-20%	24µM*	4%	-2%
O=C(N/N=C\c1ccoc1)c1ccco1	9%	.	.	-11%	7%	0%
Cc1c(C(=O)Nc2cccc(Cl)c2)c2ccccn2c1CCc1ccncc1	-6%	0%	8%	17µM*	-8%	-2%
Cc1ccc(NC(=O)CN(C)C(=O)c2ccc(NS(=O)(=O)c3ccc4[nH]c(=O)[nH]c4c3)cc2)cc1	-2%	.	.	.	1%	5%
Cc1nn(-c2ccccc2)c(Cl)c1/C=N/NC(=O)c1[nH]ncc1Br	0.4µM*	.	.	0.6µM*	1.5µM*	0.32µM*
Cc1c(C(=O)Nc2cccc([N+](=O)[O-])c2)csc1-c1ccccc1	1.3µM*	-16%	28µM*	0.85µM*	?	0.71µM*
COC(=O)c1c(C)[nH]c(/C=N/Nc2ccccc2)c1C	13%	.	.	11µM*	?	1%
COc1cc(C(=O)Nc2ccc3c(c2)OCCO3)ccc1OC(C)C	3.2µM*	-11%	11µM*	7.6µM*	?	?
CCC(=O)NCCc1nc2cc(NC(=O)c3ccc(Cl)cc3)ccc2n1C	0.63µM*	.	.	11µM*	?	1.8µM*
CCc1ccc(/C=C2\SC(=S)N(CCC(=O)Nc3cc(C)on3)C2=O)cc1	-6%	.	.	17µM*	-2%	2%
Cc1cc(C)cc(-n2cccc2/C=C2/C(=N)N3C(=NC2=O)SN=C3S(C)(=O)=O)c1	3%	3%	-20%	13µM*	-3%	-6%
COc1ccc(/C=N/Nc2cc(C)nc3ccccc23)cc1	-2%	.	.	?	?	13%
CCC1SC(=Nc2cccc(C)c2)NC1=O (stereo not given)	0%	.	.	-9%	3%	0%
CC1CCCCC1NC(=O)c1cccc(NC2=NC3CS(=O)(=O)CC3S2)c1 (stereo not given)	1%	.	.	6%	7%	-6%
COC(=O)c1ccc2c(c1)NC(=O)CS2	-5%	-1%	3%	-2%	-1%	-6%
Cc1cccc(NC(=O)c2sc3nc(N)c(C#N)cc3c2N)c1	2.5µM*	1%	16µM*	9.5µM*	?	2.8µM*
Cc1cc(N2CCN(C(=O)c3ccco3)CC2)c2ccccc2n1	-3%	.	.	5%	-2%	-3%
NC(=O)C1CCN(c2nc(-c3ccc([N+](=O)[O-])cc3)cs2)CC1	.	.	.	1%	.	.
SMILES	Rab9 promoter act	KinaseGlo FLuc	SMN2 splice up	FLuc modulator	ELG1 genotoxic	NPC1 prom act
CCCCNc1c(-c2cccc(-c3ccc(OC)cc3)c2)nc2cc(C)ccn12	.	.	.	.	-8%	.
COc1ccc(/C=C2\SC(=S)N(CCC(=O)NC3CCCC3)C2=O)cc1OC	-1%	.	.	-3%	-2%	-4%
Cc1c(C(=O)NCc2ccco2)sc2nc(-c3ccccc3)cn12	?	1%	11%	17µM*	?	?
CNC(=O)/C(C#N)=C/c1ccc(-c2ccc(OC)cc2[N+](=O)[O-])o1	?	2%	16µM*	?	13%	29%
CCOC(=O)CCNC(=O)N1CCCC(N2CCN(c3ccc(OC)cc3)CC2)C1 (stereo not given)	-2%	.	.	0%	-4%	-2%
CC(C)c1cc(CNC(=O)C2CCC(=O)N(CCc3ccc(Cl)cc3)C2)on1 (stereo not given)	0%	.	.	2%	-1%[9.26 µM]	0%

High-throughput results (PubChem BioAssay)
